FAS-TE inh: blocks the thioesterase domain of human fatty acid synthase; P49327; recombinant FAS-TE, OMFH fluorogenic substrate, fluorescence endpoint; inhibition, % at 15 µM; 0.67% of 360,000 active;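 active means compounds whose normalised, plate-corrected inhibition of enzyme fluorescence in the single-dose primary screen is 50% or more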
PLCb3 inh: inhibitors of human phospholipase C beta3; inhibition, % at 12.2 µM; Q01970; 0.18% of 370,000 active; Purified PLC-beta3, fluorogenic substrate, fluorescence
PLC-gamma1 inh: PLC-gamma1 (human) inhibition, primary screen; P19174; purified PLC-gamma1, fluorogenic substrate, fluorescence; inhibition, % at 12.2 µM; 0.84% of 370,000 active; AID 720700; in the data active means inhibition above about 9.5%
H9c2 protect: myocardial damage modulation in H9c2 cells; H9c2 cardiomyocytes, H2O2 injury protection, ATPLite, 2 h; protection from H2O2 cell death, % at 20 µM; 0.63% of 360,000 active; AID 588492;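 active means compounds giving at least 50% protection of heart cells from peroxide-induced death in the single-dose screen, raw or plate-pattern-corrected value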
PLCg1 ctr: PLC-gamma1 inhibition, counter-screen for PLC-beta3 hits; inhibition, % at 12.3 µM; purified PLC-gamma1, fluorogenic substrate, fluorescence; shares compounds with PLC-gamma1 inh; 3.1% of 3,300 active; in the data active means inhibition above about 9.5%
PLCb3 confirm: confirmation of human PLC-beta3 inhibitors | shares compounds with PLC-gamma1 inh | purified PLC-beta3, fluorogenic substrate fluorescence | inhibition, % at 12.3 µM | 1% of 3,300 active | AID 743261
Numbers stand for hits; - = inactive; . = no result given. Hits are enriched below; roughly 2.2% of the tested compounds scored in any of these assays. Unless noted, no stated cut-off is given here; in the data, active means inhibition above about 11%; inactive means the rest.

SMILES	FAS-TE inh	PLCb3 inh	PLC-gamma1 inh	H9c2 protect	PLCg1 ctr	PLCb3 confirm
C/C(=N/NC(=O)c1ccccc1)c1ccc(NC(=O)C(F)(F)F)cc1	-	10.6	-	-	-	-
CC(=O)Nc1ccc(-c2ccnc3c2CC(C)(C(=O)NCc2ccc(N4CCN(C)CC4)cc2)O3)cc1 (stereo unspecified)	-	11	-	-	-	-
CC(=O)Nc1cc(-c2ccc(C(=O)N3CCOCC3)cc2)cn2c(-c3ccccc3)cnc12	-	-	-	-	.	.
O=C(CSc1nnc(SCc2cccc3ccccc23)s1)Nc1ccc(S(=O)(=O)Nc2nccs2)cc1	.	-	-	.	.	.
CC(C)Oc1cccc(-c2n[nH]c(=S)n2N=Cc2ccc(OCc3ccccc3)cc2)c1	.	-	-	.	.	.
O=[N+]([O-])c1ccc(Nc2ccccc2O)c([N+](=O)[O-])c1	-	-	9.5	-	-	-
C[C@@H]1Cn2cnc(C(=O)NCc3ccc(CNC(=O)OC(C)(C)C)cc3)c2C(=O)N1	-	-	-	-	.	.
COc1ccccc1-n1cnc(N)c1C(C)=O	-	-	-	-	.	.
O/N=C(/c1ccccc1)c1cc2cc(Br)cc(Br)c2o1	-	-	12	-	-	-
COCC(=O)Nc1ccccc1C(=O)Nc1ccc(OC)cc1	-	-	11	-	-	-
CC1CCCCC12NC(=O)N(CC(=O)N(C)Cc1nc3ccccc3c(=O)[nH]1)C2=O (stereo unspecified)	-	-	-	-	.	.
O=C(NNC(=O)c1cccc2ccccc12)c1ccc(F)cc1	-	16.9	-	-	-	-
COc1cccc(C(CC2=CCCCC2)NC(=O)C(F)(F)F)c1 (stereo unspecified)	.	-	-	.	.	.
Fc1ccc(-c2cc(-c3cccs3)cc(-c3ccccc3)n2)cc1	-	-	13.9	-	-	-
COc1ccc(NS(=O)(=O)c2ccc(NC(=S)NC(=O)C(C)C)cc2)cc1	-	-	11	-	-	-
CCN(CC)S(=O)(=O)c1ccc(NC(=O)COC(=O)CCc2cc(OC)c(OC)c(OC)c2)cc1	-	11	-	-	-	-
CC(=O)Nc1ccc(/C=N/NC(=S)NC(C)C)cc1	-	-	11.9	-	-	-
O=C1C=C[C@H]2CC[C@@H](O)[C@@H]1[C@@H]2Sc1ccccc1	.	-	10	.	-	-
Cc1cccc(-c2cccc3c4c([nH]c23)[C@@H]2C[C@H](N(C)C(=O)c3ccccc3C)[C@H]([C@H](C)O)CN2CC4)c1	.	-	-	.	.	.
Cc1ccc2c(c1)C(CS(=O)(=O)NCCc1ccccc1)NC2 (stereo unspecified)	.	-	-	.	.	.
CCC(C)NC(=O)c1ccccc1NC(=O)COc1ccc(OC)cc1 (stereo unspecified)	-	-	11	-	-	-
Cc1cn([C@H]2C[C@H](O)[C@@H](CNCc3cnc(N4CCOCC4)nc3)O2)c(=O)[nH]c1=O	-	-	-	-	.	.
CCCCNC(=O)C1(C(=O)C2CC2)CC(c2ccccc2C(F)(F)F)=NO1 (stereo unspecified)	.	-	-	.	.	.
O=C(CS(=O)c1cccc(C(F)(F)F)c1)Nc1ccc(Cl)cc1Cl (stereo unspecified)	-	-	17	-	13	-
Cc1c(C(=O)NCc2ccccc2)oc2ccc(S(=O)(=O)N3CCC4(CC3)OCCO4)cc12	-	-	10	-	-	-
SMILES	FAS-TE inh	PLCb3 inh	PLC-gamma1 inh	H9c2 protect	PLCg1 ctr	PLCb3 confirm
CN(C)c1ccc(CNC(=O)C2(C)Cc3c(-c4cccc(C(N)=O)c4)ccnc3O2)cc1 (stereo unspecified)	-	-	10.0	-	-	-
O=C(CSc1nc2ccccc2[nH]1)NCCc1ccc(Cl)cc1	-	-	11	-	-	-
Cc1c(C(=O)NCc2cccs2)oc2ccccc12	-	-	-	-	.	.
COCCCNC(=O)CSc1nnc(-c2cccnc2)n1C1CCCCC1	.	-	-	.	.	.
Cc1cc(NC(=O)C2C3C(=O)N(Cc4ccc(Cl)cc4)C(C(=O)NCc4ccccc4)C34C=CC2(C)O4)no1 (stereo unspecified)	-	13	10	-	-	-
COC(=O)c1cc(C)nc2c1C(=O)C(=O)C=C2N1CCOCC1	-	-	14	-	49	11
CCOc1ccc(NC(=O)c2cc(-c3ccc(Cl)cc3)nc3ccccc23)cc1	.	-	-	.	.	.
CN(C)c1ncnc2c1ncn2[C@H]1CN(CCN2CCOCC2)C[C@@H](CO)O1	-	-	11	-	-	-
O=C(CNC(=O)c1cccc(F)c1)OCC(=O)N1CCCc2ccccc21	-	-	12	-	-	-
CCCC/C=C1/[C@H](c2ccccc2)N(C)C2=N[C@@H](c3ccccc3)CC(=O)N21	.	-	-	.	.	.
CCCNC(=O)c1cc(C2CCCCN2C(=O)c2ccc3c(c2)CCO3)on1 (stereo unspecified)	-	-	48	-	-	-
Cc1ccc(NC(=O)/C(C#N)=C/c2ccsc2)c(C)c1	-	11	-	-	-	-
